High-throughput results: PubChem BioAssay, several laboratories
Most compounds without a hit are left out; they make up all but 3.7% or so of the library.
Anthrax LF prot = blocks Bacillus anthracis lethal factor protease. P15917. multiplex microsphere protease cleavage assay, LF. inhibition, % at 10 µM. actives 0.12% (n = 360,000). AID 588501; also: plate controls were buffer without enzyme for full effect and enzyme alone for no effect
BoNT F protease = inhibitors of Botulinum neurotoxin F light chain protease | Multiplex microsphere protease cleavage assay, flow cytometry | inhibition, % at 10 µM | actives 0.22% (n = 360,000) | AID 588497; in the data active = inhibition above about 35%, passing the limit was not always enough; inconclusive = no clear call, values can overlap the other calls; also: plate controls were buffer without enzyme for full effect and enzyme alone for no effect
MazEF act = activators of E. coli MazEF toxin-antitoxin RNase; FAM/BHQ RNA-DNA oligo cleavage fluorescence, 5 h; activation, % at 20 µM; actives 0.32% (n = 350,000); AID 504720; in the data active = activation above about 50%
Bead autofluor = counter-screen for toxin protease inhibitors: compound fluorescence | compound autofluorescence counterscreen, microsphere flow cytometry; hits give high values | AID 624483 | actives 3.1% (n = 360,000) | fluorescence intensity (test concentration not listed); in the data active = fluorescence intensity above about 16000; inconclusive = no clear call, values can overlap the other calls
BoNT A protease = blocks Botulinum neurotoxin A light chain protease; multiplex microsphere protease substrate cleavage, flow cytometry; inhibition, % at 10 µM; actives 0.17% (n = 360,000); also: plate controls were buffer without enzyme for full effect and enzyme alone for no effect
* marks the source's active call; other numbers are inactive results; ? = inconclusive; / = no result shown; + = active, no number. Rule as the data show it, unless noted: active = inhibition above about 30%; inconclusive = no clear call, values can overlap the other calls; inactive = below that.

SMILES	Anthrax LF prot	BoNT F protease	MazEF act	Bead autofluor	BoNT A protease
O=S(=O)(NCC1CN(S(=O)(=O)c2c(F)cccc2F)C1)c1ccc2c(c1)OCCO2	4	2	-9	3973	0
CCOC(=O)c1ccc(NC(=O)C(C)NS(=O)(=O)c2ccc(OC)cc2)cc1 (stereo not given)	2	-1	-5	16181*	0
O=C(NCCCNC(=O)c1ccc(F)cc1)c1ccc(F)cc1	-6	57*	10	4063	1
Cc1cccc(C)c1-n1nnnc1C(c1ccnc2ccccc12)N1CCN(C/C=C/c2ccccc2)CC1 (stereo not given)	-1	-2	/	5878	1
CC(=O)Nc1ccc(NC(=O)CSCCc2ccccn2)cc1	0	3	-1	19811*	2
CCc1nc(SCc2cc(Cl)ccc2OC)n[nH]1	0	-8	7	17236*	-4
COc1ccc(NC(=O)c2c(OC)cccc2OC)c(OC)c1	-19	-16	9	16438*	15
COC(=O)Nc1ccc2c(c1)N(C(=O)CCN1CCN3CCCC3C1)c1ccccc1S2 (stereo not given)	-1	-4	-2	23102*	?
CCn1c(C)cc(C=C2C(=O)c3ccccc3C2=O)c1C	3	-1	79*	2287	7
O=C(NC(=S)NCCN1CCOCC1)c1cccc(Cl)c1	1	-2	-3	22268*	-1
O=C(C/C=N/OCc1c(Cl)cccc1Cl)c1ccccc1	-5	-7	-1	23991*	-4
Cc1cc(/C=C2\SC(=S)N(Cc3ccco3)C2=O)c(C)n1-c1cccnc1	-10	-5	-393	13069	7
O=C(Nc1ccc(Cl)cc1C(=O)Nc1ccc(Br)cn1)c1ccco1	0	-6	-1	20162*	-2
O=C1CSC(c2ccccc2O)N1Cc1ccccc1 (stereo not given)	3	5	2	3947	-2
COc1cc(OC)cc(-c2nnc(SCc3cccnc3)o2)c1	-2	7	-5	9140	0
O=C(CSc1nnc(-c2ccc(O)cc2)n1Cc1ccco1)N1CCc2ccccc2C1	-2	-3	8	16322*	0
CCNC(=O)C1CCCN(C(=O)c2cc(C)oc2C)CC1 (stereo not given)	-3	0	/	3393	0
COc1ccc(CNC(=O)[C@H](C)NC(=O)C2CCN(S(=O)(=O)c3ccc(C)cc3)CC2)cc1	-9	6	-2	18265*	?
Cc1ccccc1-n1c(SCC(=O)N2CCOCC2)nc(O)cc1=O	0	-4	-2	21580*	?
Cc1cccc(NC(=O)c2cc(-c3cc(C)cc(C)c3O)n[nH]2)c1	-20	25	6	3626	2
O=C(C1CCCCN1S(=O)(=O)c1ccccc1)N1CCCCC1 (stereo not given)	-3	-8	-6	11082	-1
Cc1ccc(S(=O)(=O)c2c(N)n(NC(=O)c3ccccc3C)c3nc4ccccc4nc23)cc1	0	-2	-2	22674*	0
C[C@H](NC(=O)Cn1cncn1)c1ccccc1	1	0	-1	17083*	-1
COc1ccc(OC)c(NC(=O)COc2cc(O)c3c(c2)OC(C)(C)CC3=O)c1	-14	-8	/	4157	-1
COC(=O)[C@]12CCCCC=C1N(CCC1=CCCCC1)C(=O)[C@H](CC(=O)N1CCN(C(=O)c3ccco3)CC1)C2	-12	3	/	4995	0
SMILES	Anthrax LF prot	BoNT F protease	MazEF act	Bead autofluor	BoNT A protease
O[C@@H]1CN(Cc2ccc(-n3cccn3)cc2)CC[C@H]1N1CCN(c2ccccc2F)CC1	-6	?	4	4210	1
Cc1c(NC(=O)c2cc(-c3ccc4c(c3)OCO4)on2)c(=O)n(-c2ccccc2)n1C	2	-8	-4	9741	-1
O=C(/C=C/c1ccc(OC(F)F)cc1)Nc1cccc(S(=O)(=O)N2CCOCC2)c1	-4	-20	7	6040	-2
O=C(COC(=O)C1CC2CCCC(C1)C2=O)NNC(=O)c1ccccc1Br (stereo not given)	0	1	7	2945	0
CCOc1ccc(C(=O)C[n+]2ccc(C(=O)NCCO)cc2)cc1	3	12	4	3617	3
CN1c2ccccc2C(C)(C)C12CC(c1cccc(S(=O)(=O)N3CCCC3)c1)=NO2 (stereo not given)	2	14	-1	2509	2
Cc1c(OCC(=O)NCc2cccnc2)ccc2c3c(c(=O)oc12)CCCC3	1	9	17	5071	7
Cc1ccc(-n2ncc(C(=O)N3CCc4ccccc4C3)c2NC(=O)c2ccco2)cc1C	-2	1	0	23443*	1
Cc1cccc(OCC(=O)NNc2c3ccccc3nc3ccccc23)c1	-3	0	-3	21560*	2
Cn1c(SC/C=C/c2ccccc2)nnc1-c1cnccn1	1	0	1	2305	1
CC1(C)CC(NS(=O)(=O)c2ccc(S(N)(=O)=O)cc2)CC(C)(C)N1	-1	7	/	2928	0
CN(C)c1nc(NCc2ccccc2)nc(SCC(=O)Nc2ccc(Cl)c(Cl)c2)n1	3	-1	-5	19687*	0
O=C(CCCN1C(=O)CCC1=O)Nc1ccccc1F	2	4	-2	22328*	4
COc1cccc(-n2c(SC)nnc2-c2cnccn2)c1	-9	6	1	20539*	6
Oc1[nH]c2ccc(Br)cc2c1N=Nc1ccc(F)cc1	18	?	564*	4208	-1
OC[C@H]1O[C@@H](c2nc(-c3ccccc3Br)no2)[C@H](O)[C@@H](O)[C@H]1O	2	4	/	3513	0
Cc1ccc(C(=O)NCC(=O)N2CCN(c3cccc(Cl)c3)CC2)s1	0	-2	0	2779	0
CCOC(=O)Cn1c(-c2cccnc2Cl)nc2cc(C)c(C)cc21	1	1	-8	22326*	0
CC(=O)N1CC=C2C(C#N)=C(N)C(C#N)(C#N)[C@H](c3ccoc3)[C@H]2C1	0	-1	12	23512*	1
CNC(=O)Cn1c(=O)n(C)c2ccccc21	-1	3	1	2122	0
CCOC(=O)/C=c1\s/c(=C\c2c(OC)ccc3ccccc23)c(=O)n1CC(=O)NCC1CCCO1 (stereo not given)	-4	-6	+	16857*	-2
Cc1ccc(S(=O)(=O)NNc2ccccc2)cc1	-1	-3	-3	16260*	?
Cc1nnc(SCC(=O)NC2CCCCCC2)n1C	-2	4	2	5614	1
COc1cc2cc3c(N)c(C(=O)NCc4ccco4)sc3nc2cc1OC	2	1	3	3007	3
CSC1=N/C(=C\c2cccnc2)C(=O)N1c1ccccc1	-1	-3	2	2512	0
